According to PubChem BioAssay:
The source made the active and inactive calls.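 Rule for the calls: active = thallium flux through the channel raised or lowered by more than 3 SD from vehicle-only wells, actives on both sides; inactive = the rest.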

Key:
Test in all cases: modulators of BK channel variants, profiling panel, selectivity assay, cell-based, U2OS BacMam, thallium flux, beta subunits (AID 1259406);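 note: initial slope of Thallos dye fluorescence rise after thallium is added; log ratio against the mean of 0.3% DMSO vehicle wells on the same plate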
F380Y = details: at 30 µM
F380Y/beta1 = details: at 30 µM
F380Y/beta2Delta = details: at 30 µM
F380Y/beta4 = details: at 30 µM
[1] = target: Calcium-activated potassium channel subunit alpha-1 (Homo sapiens) + Leucine-rich repeat-containing protein 26 (Homo sapiens) (UniProt Q12791+Q2I0M4); details: F380Y/Slo1WT/gamma1, at 30 µM
Chain of Calcium-activated potassium channel subunit alpha-1 (Homo sapiens) + Leucine-rich repeat-containing protein 26 (Homo sapiens) (Q2I0M4 whole entry, looked up, one chain of several): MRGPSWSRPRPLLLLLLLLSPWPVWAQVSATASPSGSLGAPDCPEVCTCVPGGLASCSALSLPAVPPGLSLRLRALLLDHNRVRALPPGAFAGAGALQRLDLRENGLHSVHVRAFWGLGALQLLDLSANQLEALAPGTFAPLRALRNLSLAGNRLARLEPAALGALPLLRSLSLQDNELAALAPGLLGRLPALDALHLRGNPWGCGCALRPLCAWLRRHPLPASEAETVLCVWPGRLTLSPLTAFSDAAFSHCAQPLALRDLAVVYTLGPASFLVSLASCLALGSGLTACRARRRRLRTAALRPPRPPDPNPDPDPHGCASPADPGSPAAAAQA

R275C = details: at 30 µM
R275C/beta1 = details: at 30 µM
R275C/beta2Delta = details: at 30 µM
R275C/beta4 = details: at 30 µM
R275C/Slo1WT/beta2 = details: at 30 µM

Measured: log fold change Tl+ flux

NC(=NOC(=O)Nc1cccc(Cl)c1)c1ccno1
inactive: F380Y -0.00531 | F380Y/beta1 0.0032 | F380Y/beta2Delta 0.0232 | F380Y/beta4 0.000547 | [1] 0.0155 | R275C -0.025 | R275C/beta1 -0.0193 | R275C/beta2Delta 0.00772 | R275C/beta4 0.0126 | R275C/Slo1WT/beta2 0.0133

O=S(=O)(Cc1nc(-c2ccc3c(c2)OCCO3)cs1)c1ccccn1
inactive: F380Y -0.0443 | F380Y/beta1 -0.0373 | F380Y/beta2Delta 0.0231 | F380Y/beta4 -0.00916 | [1] -0.0733 | R275C -0.0303 | R275C/beta1 -0.0291 | R275C/beta2Delta 0.0317 | R275C/beta4 -0.00702 | R275C/Slo1WT/beta2 -0.0322

Oc1ccccc1C=NCCN=Cc1ccccc1O
inactive: F380Y -0.0379 | F380Y/beta1 -0.0045 | F380Y/beta2Delta 0.0233 | [1] 0.00734 | R275C 0.0166 | R275C/beta1 -0.00586 | R275C/beta2Delta 0.0216 | R275C/beta4 0.00607 | R275C/Slo1WT/beta2 0.0616
active: F380Y/beta4 0.122

CCOC(=O)c1ccc(-n2sccc2=O)cc1
active: R275C/beta1 0.179 | R275C/beta2Delta 0.113 | R275C/beta4 0.141
inactive: F380Y -0.0987 | F380Y/beta1 0.078 | F380Y/beta2Delta -0.0422 | F380Y/beta4 -0.0664 | [1] 0.0683 | R275C 0.0277 | R275C/Slo1WT/beta2 0.0482

CC(=O)Nc1ccc(S(=O)(=O)C[N+](=O)[O-])cc1
inactive: F380Y -0.0207 | F380Y/beta1 -0.00968 | F380Y/beta2Delta 0.0255 | F380Y/beta4 -0.00689 | [1] 0.00333 | R275C -0.0177 | R275C/beta1 -0.00122 | R275C/beta2Delta 0.0327 | R275C/beta4 -0.0178 | R275C/Slo1WT/beta2 -0.0147

O=S1(=O)CC(N2CCOCC2)c2ccccc21 (stereo not given)
inactive: F380Y -0.0264 | F380Y/beta1 -0.00462 | F380Y/beta2Delta 0.0333 | F380Y/beta4 0.00745 | [1] 0.00701 | R275C -0.00299 | R275C/beta1 0.0226 | R275C/beta2Delta 0.00722 | R275C/beta4 0.00198 | R275C/Slo1WT/beta2 -0.0351

CN(C)C=NC(=O)c1sc(S(C)(=O)=O)c2c1CCC=C2
active: F380Y 0.147
inactive: F380Y/beta1 0.036 | F380Y/beta2Delta -0.00643 | F380Y/beta4 0.00437 | [1] -0.0666 | R275C 0.00156 | R275C/beta1 -0.0344 | R275C/beta2Delta 0.00771 | R275C/beta4 -0.00153 | R275C/Slo1WT/beta2 0.0518

CCCn1c(=O)c(Br)cn(-c2ccccc2C)c1=O
inactive: F380Y -0.00732 | F380Y/beta1 -0.0448 | F380Y/beta2Delta -0.0565 | F380Y/beta4 0.00537 | [1] -0.011 | R275C 0.0371 | R275C/beta1 0.0334 | R275C/beta2Delta -0.00562 | R275C/beta4 0.00534 | R275C/Slo1WT/beta2 0.0347

Cc1nn(-c2ccccc2)nc1CNC(=O)COc1ccccc1
inactive: F380Y -0.0388 | F380Y/beta1 -0.0688 | F380Y/beta2Delta -0.0499 | F380Y/beta4 -0.0891 | [1] -0.0325 | R275C -0.00552 | R275C/beta1 -0.0187 | R275C/beta2Delta 0.0169 | R275C/beta4 -0.0424 | R275C/Slo1WT/beta2 0.0189

O=C(NC1CCSC1)c1ccccc1NS(=O)(=O)c1ccccc1 (stereo not given)
active: R275C -0.153 | R275C/beta1 -0.151 | R275C/beta2Delta -0.158 | R275C/beta4 -0.0828
inactive: F380Y -0.000365 | F380Y/beta1 -0.00386 | F380Y/beta2Delta -0.00638 | F380Y/beta4 0.00736 | [1] -0.0334 | R275C/Slo1WT/beta2 -0.0155

Cc1nnc(-c2ccccn2)[nH]c1=O
inactive: F380Y -0.0188 | F380Y/beta1 -0.0365 | F380Y/beta2Delta -0.0191 | F380Y/beta4 -0.0613 | [1] 0.0158 | R275C 0.0139 | R275C/beta1 -0.0558 | R275C/beta2Delta 0.00421 | R275C/beta4 -0.00382 | R275C/Slo1WT/beta2 0.0227

Cn1c(SCCS(=O)(=O)c2ccc(OC(F)(F)F)cc2)nnc1C(F)(F)F
inactive: F380Y -0.047 | F380Y/beta1 -0.00843 | F380Y/beta2Delta -0.0119 | F380Y/beta4 0.00857 | [1] -0.00452 | R275C 0.0189 | R275C/beta1 -0.0256 | R275C/beta2Delta -0.0306 | R275C/beta4 -0.0219 | R275C/Slo1WT/beta2 -0.0104

Cc1cc(N=CN(C)C)c2ccccc2n1
inactive: F380Y 0.0195 | F380Y/beta1 0.00784 | F380Y/beta2Delta 0.0182 | F380Y/beta4 -0.00491 | [1] 0.00683 | R275C 0.0312 | R275C/beta1 0.046 | R275C/beta2Delta 0.0104 | R275C/beta4 0.0114 | R275C/Slo1WT/beta2 -0.0666
